Compound activity deposited in PubChem by several laboratories.
BJeLR lethal: BJeLR cell viability loss; actives 0.17% (n = 300,000); AID 1554; BJeLR (HRASV12) viability, CellTiter-Glo ATP luminescence, 48 h; inhibition, % (no concentration beside the values); in the data active = inhibition above about 50%; inconclusive = no clear call, values can overlap the other calls
RN4220 kill: kills Staphylococcus aureus RN4220. S. aureus RN4220 growth, OD600, 16 h. inhibition, % (test concentration not listed). actives 0.33% (n = 330,000); in the data active = inhibition above about 85%
CCHF vOTU inh: blocks the CCHF virus ovarian tumor domain protease. CCHFV vOTU protease, Pep-AMC fluorescence. inhibition, % at 11.5 µM. actives 0.55% (n = 370,000); in the data active = inhibition above about 30%
ugtP null kill: growth inhibition of S. aureus ugtP deletion strain; growth inhibition, % (no concentration beside the values); S. aureus RN4220 ugtP deletion, OD600 growth, 16 h; actives 0.54% (n = 330,000); in the data active = growth inhibition above about 68%
PfHsp40 rescue: rescue of PfHsp40-mediated yeast toxicity | S. cerevisiae expressing PfHsp40, growth rescue, ATP luminescence | actives 0.68% (n = 340,000) | growth rescue, % at 12.5 µM; in the data active = growth rescue above about 28%, passing the limit was not always enough; inconclusive = no clear call, values can overlap the other calls;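 also: yeast W303a lacking pdr1 and pdr3 grown in galactose medium; growth measured after three days at 30 °C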
Hits are given with their value; . = inactive; ? = inconclusive; / = not tested or not shown. Hits are enriched below; roughly 1.6% of the tested compounds scored in any of these assays.

SMILES	BJeLR lethal	RN4220 kill	CCHF vOTU inh	ugtP null kill	PfHsp40 rescue
Cc1c(/C=N/Nc2nc3ccccc3[nH]2)c2ccccc2n1C	65	/	.	/	.
Clc1ccc(OCCn2cnc3ccccc32)c(Cl)c1	.	.	.	.	28.4
CN1/C(=C\C=N\NC(=O)c2ccc(O)cc2)C(C)(C)c2ccccc21	.	/	.	/	.
Cc1cccc(/C=C/C(=O)c2cc(Br)ccc(=O)c2O)c1	.	98.9	.	99.0	.
Clc1c(Cl)c(Cl)c2n[nH]nc2c1Cl	.	.	.	.	59.0
CCCOC(=O)c1ccc(NC(=O)CC(C)(C)C)cc1	.	.	.	.	52
S=c1[nH]nc(-c2ccco2)n1N=Cc1ccccn1	/	.	/	.	/
Fc1ccc(Cn2ccc(-c3cnc(-c4ccccc4)s3)n2)cc1	.	.	.	.	57.6
O=Cc1cc(OCc2ccccc2)ccc1[B-](F)(F)F	/	/	.	/	160
CC1(C)C(O)CC[C@@]2(C)C1CC[C@]1(C)C2C(=O)C=C2C3C[C@@](C)(C(=O)O)CC[C@]3(C)CC[C@]21C (stereo partly drawn)	/	.	/	87.0	/
CC1(c2ccc3c(c2)OCO3)NC(=O)N(CC(=O)Nc2ccccc2[N+](=O)[O-])C1=O (stereo not drawn)	/	/	.	/	.
CC=CC1=CC(=O)CC(c2ccc(Cl)cc2)C1 (stereo not drawn)	/	.	/	.	/
COc1ccc(C=NNC(=O)C2c3ccccc3-c3ccccc32)cc1	/	.	/	.	/
O=C(NN=C/C(Br)=C\c1ccccc1)c1cccs1	/	.	/	.	/
COc1ccc(P2(=O)Nc3ccccc3N2)cc1	.	/	.	/	.
O=C(Cn1sc2ccccc2c1=O)NC12CC3CC(CC(C3)C1)C2	.	105.9	/	100.6	.
N#C/C(=N\Nc1ccc(Cl)cc1)C(=O)c1ccsc1	.	/	.	/	.
Cc1ccc2c(c1)C(=O)N1C3c4cc(C)ccc4OCC3C(c3ccccc3)[C@]1(C)C(=O)N2 (stereo partly drawn)	/	.	/	.	/
CC(CNC(=O)COc1ccccc1)OC(=O)Nc1ccc(Cl)c(Cl)c1 (stereo not drawn)	.	.	.	.	199.7
COc1ccc(CCNc2c3ccccc3nc3ccccc23)cc1OC	.	.	.	93.2	.
CCN(CC)S(=O)(=O)c1cccc(C(=O)NN=Cc2ccccc2OCC(=O)O)c1	/	.	/	.	/
COC(=O)C1N2C(=O)C(NC(=O)COc3ccccc3)C2SC1(C)C (stereo not drawn)	/	101	/	101	/
COc1ccc(-c2n[nH]c(C(F)(F)F)c2-c2cc3ccccc3o2)c(O)c1	.	100.4	.	100.3	.
Cc1cnc(C(=O)OCC(=O)Nc2c(Cl)cc(Cl)cc2Cl)cn1	/	.	.	.	63.3
C[C@]12C(=O)N(c3ccccc3)C(=O)N1[C@H]1c3ccccc3OC[C@@H]1[C@H]2c1ccccc1	/	/	.	/	98.0
SMILES	BJeLR lethal	RN4220 kill	CCHF vOTU inh	ugtP null kill	PfHsp40 rescue
O=C(CSc1ccc(Cl)cc1)N1CCN(c2c(Cl)cccc2[N+](=O)[O-])CC1	.	.	.	.	66.2
CC(=O)NC(c1ccc2ccccc2c1)c1ccc2cccnc2c1O (stereo not drawn)	.	/	.	/	85.0
O=C(NN=C1C(=O)c2cccc3cccc1c23)c1ccc(Cl)cc1	/	97.1	/	91.5	/
O=C(Nc1ccc2c(c1)Cc1ccccc1-2)c1cc2ccccc2o1	.	.	.	.	.
O=S(=O)(Nc1ccc(-n2cccc2)cc1)c1ccc(Cl)c(Cl)c1	.	.	.	.	65.7
CC=C(C)C(=O)OC1c2cc3c(c4c2[C@@]2(CO4)C(=O)C(OC)=C(OC)C=C2CC(C)C1C)OCO3 (stereo partly drawn)	/	.	/	.	/
C[C@@]12CCC=CC1C(c1ccc3ccccc3c1Br)N(Cc1ccccc1)C2=O (stereo partly drawn)	/	.	/	.	/
CSc1cc(-c2ccccc2)n(Cc2ccccc2Cl)c(=O)c1C#N	51	.	.	.	.
CC1CN(Cc2ccccc2)C(=O)C1CC(=O)NCc1ccccc1 (stereo not drawn)	/	.	/	.	/
C(=Cc1ccccc1)CSc1nnc(-c2ccccn2)n1Cc1ccco1	/	.	/	.	/
O=c1c2cc(Br)ccc2nc(-c2ccccc2)n1O	.	/	.	/	128
COc1cccc(C=NNc2nnc3c(n2)[nH]c2ccccc23)c1OC	/	.	/	.	/
Cc1nc2c(cc1C(=O)NN=Cc1ccc(O)c(O)c1)c(=O)n(C)c(=O)n2C	/	.	/	.	/
COC(=O)C1=C(c2c(C)noc2C)CC2CCC1N2C(=O)NCc1ccc2c(c1)OCO2 (stereo not drawn)	/	.	/	.	/
Cc1cc(C)nc(NC(=O)/C=C/c2ccccc2Cl)n1	.	.	.	.	.
